# Experimental data as given in ChEMBL document CHEMBL3988442, “University of Dundee, Small-Polar-MMV Screening Library” (2021).
# Hit rate of the full screen: of about 48,000 compounds, about 13,000 (27%) showed an effect of 50% or more. The list shows a part of the results.
# Test system: Wolbachia pipientis
# Test: Anti-Wolbachia Cell-Based Screen
# Assay type: functional
# Set-up: scale not given: in the data most compounds retested in dose-response had high values
# Conditions: 5 µM
row,Structure (SMILES),Percent Effect
1,Cc1cc2ccccc2n1CCC(=O)NCc1ncc[nH]1,-13.5%
2,CN1C[C@H]2CN(C(=O)c3ccc4c(c3)OCO4)CCN2C1=O,3.165%
3,O=S(=O)(N1CCCCC1)N1CCC(Oc2cnccn2)CC1,106.7%
4,Cc1cc(N(C)C)nc(C2COCCN2Cc2cscn2)n1 (stereo not given),100.1%
5,O=C(NCCn1ccnc1)NCC(c1ccco1)N1CCCCC1 (stereo not given),-2.241%
6,c1cnc(NCc2n[nH]c3c2CCN(Cc2cccnc2)C3)nc1,-6.284%
7,Cc1ccc(-c2nc(CN3CCc4nn(C)c(=O)cc4C3)co2)cc1,-7.957%
8,Cc1oc(C)c(C(=O)N2CCCN(Cc3cscn3)CC2)c1C,2.495%
9,CC(C)(C)c1nc(CN2CCC(N3CCCCC3)CC2)no1,3.179%
10,COC1CCN(C(=O)c2nn(-c3ccc(C(C)C)cc3)cc2O)CC1,2.392%
11,O=C1CCN(Cc2cnc3c(-c4ccccc4)cnn3c2)CCN1,2.207%
12,CC(=O)N1CCc2ccc(NC(=O)c3cn(C)nn3)cc2C1,105.1%
13,Nc1nc2c(c(=O)[nH]1)CCN(C(=O)c1cccc3nccnc13)C2,6.132%
14,Cl.O=C(CN1CCC[C@H]1C(=O)O)NCCOc1cccc(Cl)c1,-9.308%
15,CO[C@H]1CC[C@H]2[C@H]1OCCN2CCOCc1ccccc1.O=C(O)C(F)(F)F,-1.824%
16,Cc1cc(-c2ccc(C(C)N3CCOCC3)cc2)cnc1N (stereo not given),25.58%
17,O=C(Nc1ccc(-n2cccn2)cc1)N1CCOCC(O)C1 (stereo not given),0.445%
18,CC(=O)c1cccc(NC(=O)CCn2nc(-c3cccs3)oc2=O)c1,94.26%
19,COC(=O)CC1CCCCN1CC(=O)Nc1cc(F)ccc1F (stereo not given),97.72%
20,COC(CNC(=O)c1cn(C)nn1)c1ccc(C)s1 (stereo not given),-8.016%
21,CCc1ncncc1C(=O)N1CCN(Cc2cscn2)CC1,108.1%
22,Cc1ccc(CN2CCN(CC(=O)N(C)C)[C@@H]3CS(=O)(=O)C[C@@H]32)cc1C,8.037%
23,O=C(c1cccc(CN2CCCC2)c1)N1CCCC(n2cncn2)C1 (stereo not given),-4.839%
24,c1ccc2c(c1)CC(N1CCCC(NCc3ccc4nonc4c3)C1)C2 (stereo not given),0.08784%
25,Cc1nccn1CCC1CCCCN1C(=O)c1ccc(N(C)C)cc1 (stereo not given),11.5%
26,COc1ccc(OCc2cc(C(=O)N3CC=CC3)n[nH]2)c(Cl)c1,6.358%
27,COCCN1C[C@@H](C)[C@@]2(COCCN(C(=O)Cc3ccccc3)C2)C1.O=C(O)C(F)(F)F,-3.108%

row,Structure (SMILES),Percent Effect
1,OCC(O)CSCc1nnc(-c2ccc(Cl)cc2)o1 (stereo not given),-3.672%
2,Cc1nc(C2CCCN2Cc2nnc(C3CC3)o2)no1 (stereo not given),5.301%
3,CC1=C(c2ccc(F)cc2)S(=O)(=O)N=C1N1CCc2ccccc21,117.2%
4,CC(C)n1cc(CN2CCCN(C(=O)CC3CCCCC3)CC2)cn1,102.4%
5,CC(C)(C)c1ncc2c(n1)CN(C(=O)c1ccc(C#N)nc1)C2,-2.492%
6,O=C(Cc1csc(-c2ccc(Cl)cc2)n1)NC(C(=O)O)c1ccccc1 (stereo not given),14.14%
7,CN(C(=O)OC(C)(C)C)C1CCN(C(=O)c2cc(Cl)c[nH]2)C1 (stereo not given),3.471%
8,O=C(O)C(F)(F)F.c1ccc2c(c1)N(CC1CCOC1)CC21CCN(c2cnccn2)CC1 (stereo not given),103.7%
9,N#Cc1cc2c(nc1SCc1cc(O)nc(O)n1)CCCCC2,128.9%
10,CSC1(CNC(=O)NC(C)c2ccc(F)c(F)c2)CCOCC1 (stereo not given),-14.87%
11,CCC(=O)N1CCC2(CC1)c1nc[nH]c1CCN2S(C)(=O)=O,-5.847%
12,O=C(c1cnccn1)N1CCCC2(CCCN2Cc2cccnc2)C1 (stereo not given),8.648%
13,COc1ccc([C@@H]2CN(C(=O)CCCc3cn[nH]c3)C[C@H]2N(C)C)cc1,-10.76%
14,Cn1cc(CN2CCC(F)(F)C3(CCN(c4ccccn4)C3)C2)cn1.O=C(O)C(F)(F)F.O=C(O)C(F)(F)F (stereo not given),97.58%
15,COc1nn(C)cc1C(=O)NCC(=O)NCc1ccccn1,5.267%
16,CS(=O)(=O)c1ccc(NC(=O)NCc2ccc(F)cc2)cn1,9.509%
17,CCn1cc2c(n1)C(COCC1CC1)CN(C(=O)c1ccco1)C2 (stereo not given),0.7054%
18,CC(=O)N1CCCN(C(=O)c2cnn(C(C)(C)C)c2C)CC1,120.5%
19,COc1ccc(NC(=O)NCC(O)c2ccc(F)cc2F)c(OC)c1 (stereo not given),9.274%
20,COc1ccc(C(=O)N2CCCC2c2ccco2)cc1OC (stereo not given),-0.7331%
21,CCc1cc(NCCc2cccnc2)n2nc(C)c(C)c2n1,15.8%
22,O=C(Cc1cn2ccccc2n1)N1CCCC(n2cccn2)C1 (stereo not given),62.83%
23,Cc1ccoc1C(=O)NC1CCN(Cc2cccc3c2OCCO3)CC1,4.934%
24,O=C([C@@H]1CCO[C@@H]2CCN(Cc3ccco3)C[C@H]21)N1CCCCO1,1.589%
25,Cc1cc(CSCc2cc(C)on2)on1,-0.9382%
26,CN(C)C(=O)N1CCn2nc(CNC(=O)CCc3ccccn3)cc2C1,5.444%
27,COc1cccc(CCNC(=O)c2ccc(=O)n(C)c2)c1,11.31%

row,Structure (SMILES),Percent Effect
1,COc1ccc(F)c(CN2CCC(c3cc(O)nc(C)n3)C2)c1.O=C(O)CC(O)(CC(=O)O)C(=O)O (stereo not given),-11.82%
2,Cn1cc(NC(=O)c2cccc(Cl)c2)c(=O)n(C)c1=O,-1.289%
3,CN(C)c1cc2c(nn1)CCN(C(=O)Cc1ccc3c(c1)CCO3)C2,-10.79%
4,Cc1ccc(Cl)c(NC(=O)NC2(C)CCOC2)c1 (stereo not given),-14.51%
5,CN(C)C(=O)N1CC[C@@H](O)[C@@H]1Cc1ccccc1,109.4%
6,CC(C)N(C)Cc1cncc2c1CCN(C(=O)c1ccccc1F)C2.Cl.Cl,-2.748%
7,CN(C(=O)CSc1ncc[nH]1)C1CC1,109.9%
8,O=C(c1cccnc1N1CCOC(c2ccc(Cl)cc2)C1)N1CCCC1 (stereo not given),19.68%
9,Cc1cc(C(C)NC(=O)CCN2C(=O)c3ccccc3C2=O)c(C)o1 (stereo not given),-2.425%
10,COc1ccc(Oc2cc(CN)ccn2)cc1,98.96%
11,COc1ccccc1C(=O)NCc1n[nH]c(C)n1,3.11%
12,Cc1cc(C(=O)N2CCCC(c3cc(=O)nc4n3CCC4)C2)on1 (stereo not given),100.5%
13,CCOC(=O)c1nc(CN2CCN(C(C)C(=O)NC3CC3)CC2)cs1 (stereo not given),-13.36%
14,CC(O)CN1CCC(CNCc2ccccc2OC(F)(F)F)CC1 (stereo not given),-2.479%
15,COc1ccc(NC(=O)NCC(O)c2ccccc2F)c(OC)c1 (stereo not given),84.27%
16,CC(c1ccco1)N(C(=O)CNc1ccc(C#N)cc1)C1CC1 (stereo not given),-9.874%
17,O=C(NCc1csc(Br)c1)Nc1cn[nH]c1,91.45%
18,COc1ccc(CNC(=O)Cc2csc(C(C)=O)c2)cc1,2.837%
19,CC(=O)Nc1ccc(-n2ccc3nc(N4CCCC4)ncc3c2=O)cc1,4.031%
20,CC(C)[C@H]1CN(c2cnccn2)C[C@@H]1NC(=O)C1(C#N)CCOCC1,90.9%
21,Cc1nc(N)nc(C)c1Cc1nc(C2CC2)n[nH]1,-31.49%
22,Cc1ccc(-c2noc(CNCC3CN(C)CCO3)n2)cc1F (stereo not given),8.94%
23,Cc1cc(C)c(CCNC(=O)NCCCC(N)=O)c(C)c1,-1.921%
24,O[C@H]1COCCN(Cc2cccc3c2OCO3)C1,-4.774%
25,COc1cc(CN2CC[C@H](NC(C)=O)[C@@H](O)CC2)ccc1F,106.7%
26,COCCN1CCC2(CC1)CC(NCc1ccc(C)s1)c1ccccc12.O=C(O)C(F)(F)F.O=C(O)C(F)(F)F (stereo not given),109.1%
27,N#CC1(NC(=O)Cn2nnc(-c3cc4ccccc4o3)n2)CCCC1,6.129%

row,Structure (SMILES),Percent Effect
1,COCCOc1ccc(NC(=O)N(CC2CCOC2)C2CC2)cn1 (stereo not given),-6.429%
2,CCN1CCc2[nH]cnc2C12CCN(c1ncc(C(=O)O)cc1Cl)CC2,3.404%
3,Cc1cc(C2CCCCN2C(=O)CN2C(=O)OC(C)(C)C2=O)no1 (stereo not given),120.5%
4,COC(=O)c1cccc(C(=O)N2CCN(c3cc(Cl)ccc3C)CC2)n1,103.9%
5,CC(C)c1csc(C2CCCN(C(=O)c3ccc[nH]3)C2)n1 (stereo not given),7.741%
6,CC(NCc1cnc(C2CCC2)s1)c1ccc(-n2cccn2)cc1 (stereo not given),-14.42%
7,CCN(Cc1ccoc1)c1ncc(S(N)(=O)=O)s1,-17.75%
8,CCC(=O)N1CCN(C(=O)Nc2cccc(F)c2)[C@H]2CS(=O)(=O)C[C@H]21,4.618%
9,Cc1n[nH]c(C)c1Sc1ccccc1NC(=O)CN1CCCC1,2.491%
10,CN1CCN(CCCN(C)S(=O)(=O)C2CCCCC2)CC1,-3.997%
11,CC(C)Oc1ncccc1CNC(=O)NC(C)c1cccs1 (stereo not given),104.4%
12,CC(C)NC(=O)C1CCc2nnc(CNC(=O)C3CC3)n21 (stereo not given),113.3%
13,CC(=O)N1CCN(C(=O)c2sccc2Br)CC1,-5.711%
14,c1ccc(-c2nc3c(c(NCCc4c[nH]cn4)n2)CCNC3)cc1,7.707%
15,CCc1ncnc2c1CCN(S(=O)(=O)CC)CC2,104.4%
16,CCOC(=O)C1CC2(CCCCC2)N2CCC(=O)N12 (stereo not given),121.9%
17,O=C(COc1ccc2c(c1)CCC2)N1CCCC(n2cccn2)C1 (stereo not given),22.49%
18,O=C1CC(c2ccc(C(=O)O)cc2)c2ncn(-c3ccc(F)cc3)c2N1 (stereo not given),-3.148%
19,Cc1cnccc1NCCn1ccnc1C1CCCCC1,3.788%
20,COc1ccc2c(CN3CCN(Cc4cccc(F)c4)CC3)n[nH]c2c1,2.522%
21,CCCN(C(=O)c1cc2c([nH]c1=O)CCCC2=O)C1CCCCC1,-3.902%
22,O=C(C1CC=CC1)N1CCC2(CC1)CN(Cc1ccccn1)CCO2,-14.52%
23,CCCc1nc(C)cc(N2CCC3(CCC(=O)N(CCCO)C3)CC2)n1,11.58%
24,Cc1ccccc1C(C)CC(=O)N1CC[C@H](O)C1 (stereo not given in full),-9.659%
